The sequences below were run against ULK1 (assay: pooled miR-30 sensor sort-seq; sequence = guide strand). Conditions: shRNA.
TTGTTCTTCTCGTAGAACAGGC gave a sensor-assay potency score (higher = more potent) of -0.479.
Work on TTCTTCTCGTAGAACAGGCGCA yielded a sensor-assay potency score (higher = more potent) of -0.466.
For TTGCAAAGAAAAACACACGTGT, the sensor-assay potency score (higher = more potent) was 0.333.
For TTGCGGGAGAACTCGAACTTGC, the sensor-assay potency score (higher = more potent) was -0.945.
In the case of TTCAGGTACAGCACCAGCTGTT, the sensor-assay potency score (higher = more potent) was -0.477.
With TTGCTCTGGAGGTACCGCGCGA the sensor-assay potency score (higher = more potent) was -0.555.
TTGAACAAAGAACTGCCTCTGC gave a sensor-assay potency score (higher = more potent) of 1.01.
In the case of TTGTACAGCTCATTCAGCCTGC, the sensor-assay potency score (higher = more potent) was 0.11.
With TTCTTCTTGTTAATGCACTTGA the sensor-assay potency score (higher = more potent) was 0.0356.
With ATGTGTATGTACAAACACCAGG the sensor-assay potency score (higher = more potent) was -1.55.
ATCAAGAGAACATTCAACCAGG was tested, and the sensor-assay potency score (higher = more potent) was -0.0767.
TTTTTGTCTGTTATGTGGCGTG was tested, and the sensor-assay potency score (higher = more potent) was -0.361.

What follows are sequences tested against UMOD in the same assay as above. Conditions: shRNA.
TATACTGCACTCCTCACACGTC gave a sensor-assay potency score (higher = more potent) of -0.701.
In the case of TTGCACTTTTCATTCATGGTGT, the sensor-assay potency score (higher = more potent) was 0.244.
For TAGACTAGGTCATAGTTTCCAG, the sensor-assay potency score (higher = more potent) was -0.219.
Work on TTCCTCGTCAACACTGTCCCAC yielded a sensor-assay potency score (higher = more potent) of 0.0538.
ATCAGTGATGTTGAAGTCCTGT showed a sensor-assay potency score (higher = more potent) of 0.164.
TTTCATTCCTCGTCAACACTGT gave a sensor-assay potency score (higher = more potent) of 0.582.
Sequence TAGAGCACTGACCATTGGCTGT has a sensor-assay potency score (higher = more potent) of -0.936.
With TTGAAGTCCTGTTTGCACTGGC the sensor-assay potency score (higher = more potent) was 0.829.
TCGATTTGCAGTCCTCGTCTAT was tested, and the sensor-assay potency score (higher = more potent) was -0.657.
TTGCAGTCCTCGTCTATACTGC showed a sensor-assay potency score (higher = more potent) of -0.687.
TAGTTGAGTCTCTAGTGTGTGG showed a sensor-assay potency score (higher = more potent) of -0.521.
TTGTAGACGTAGTAGCCGCCGG was tested, and the sensor-assay potency score (higher = more potent) was -1.04.

These sequences were tested against UNC5A in the same assay as above. Conditions: shRNA.
TTGATGCTGAAGCTCTGCCCGT gave a sensor-assay potency score (higher = more potent) of -1.2.
TTACTCTTCCACAGGGAGCTGG was tested, and the sensor-assay potency score (higher = more potent) was -0.541.
With TTGAAGAAGATCTGCGTGGCGG the sensor-assay potency score (higher = more potent) was -0.341.
Sequence TAGATCTCATAGATCTTCCCTC has a sensor-assay potency score (higher = more potent) of -0.268.
Work on TTGGTGAGCTGGAACTTGGGGC yielded a sensor-assay potency score (higher = more potent) of -0.337.
For TTGCACTTGAAGAAGATCTGCG, the sensor-assay potency score (higher = more potent) was 0.732.
In the case of TAGACGATGACAGCAGCGGAGG, the sensor-assay potency score (higher = more potent) was -1.55.
Work on TCTCATAGATCTTCCCTCGGGG yielded a sensor-assay potency score (higher = more potent) of -0.279.
TTGAAGTTGATGCTGAAGCTCT gave a sensor-assay potency score (higher = more potent) of -0.155.
Sequence TTAAGGGACAGCTTCGGCCGGG has a sensor-assay potency score (higher = more potent) of -0.139.
TAGGCCTTCTGACTCTTGGTGG was tested, and the sensor-assay potency score (higher = more potent) was -0.43.
In the case of TTGAGGATCATGGCTGTGGGGC, the sensor-assay potency score (higher = more potent) was -1.23.

Reference: the OligoGym collection
